Assay [1] has as its target Sphingosine kinase 1 (Homo sapiens) (UniProt Q9NYA1). The conditions noted are these: at 1 µM.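 Further: mean SPHK1 inhibition value reported from the GSK PKIS kinase panel screen.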
Assay [2] has as its target T1, Sphingosine kinase 2 (Homo sapiens) (UniProt Q9NRA0).
T1 sequence (whole entry): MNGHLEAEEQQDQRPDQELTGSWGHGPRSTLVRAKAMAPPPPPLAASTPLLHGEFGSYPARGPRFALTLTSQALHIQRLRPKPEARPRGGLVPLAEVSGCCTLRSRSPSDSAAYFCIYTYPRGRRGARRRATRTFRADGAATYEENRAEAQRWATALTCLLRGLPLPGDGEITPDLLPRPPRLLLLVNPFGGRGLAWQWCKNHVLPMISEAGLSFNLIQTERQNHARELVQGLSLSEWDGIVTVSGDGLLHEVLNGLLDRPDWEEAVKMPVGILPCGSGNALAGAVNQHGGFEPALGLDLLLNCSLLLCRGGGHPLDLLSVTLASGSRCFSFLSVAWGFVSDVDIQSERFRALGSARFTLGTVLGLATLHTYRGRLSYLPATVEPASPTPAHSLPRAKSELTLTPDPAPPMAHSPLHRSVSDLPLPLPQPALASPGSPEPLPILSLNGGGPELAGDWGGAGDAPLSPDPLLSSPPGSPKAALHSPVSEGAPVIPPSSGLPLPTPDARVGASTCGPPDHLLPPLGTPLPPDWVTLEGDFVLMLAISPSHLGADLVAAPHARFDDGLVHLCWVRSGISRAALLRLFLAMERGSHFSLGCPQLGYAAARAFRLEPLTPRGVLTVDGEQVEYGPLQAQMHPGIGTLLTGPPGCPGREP
The conditions noted are these: at 0.1 µM.

The target in assay [3] is T1, Sphingosine kinase 2 (Homo sapiens). Conditions: at 1 µM.
Assay [4] addresses Casein kinase II subunit alpha (Homo sapiens) (UniProt P68400). The conditions noted are these: at 0.1 µM.
Assay [5] shares this target. Conditions: at 1 µM.
Assay [6] deals with T2, Inhibitor of nuclear factor kappa-B kinase subunit alpha (Homo sapiens) (UniProt O15111).
T2 sequence (whole entry): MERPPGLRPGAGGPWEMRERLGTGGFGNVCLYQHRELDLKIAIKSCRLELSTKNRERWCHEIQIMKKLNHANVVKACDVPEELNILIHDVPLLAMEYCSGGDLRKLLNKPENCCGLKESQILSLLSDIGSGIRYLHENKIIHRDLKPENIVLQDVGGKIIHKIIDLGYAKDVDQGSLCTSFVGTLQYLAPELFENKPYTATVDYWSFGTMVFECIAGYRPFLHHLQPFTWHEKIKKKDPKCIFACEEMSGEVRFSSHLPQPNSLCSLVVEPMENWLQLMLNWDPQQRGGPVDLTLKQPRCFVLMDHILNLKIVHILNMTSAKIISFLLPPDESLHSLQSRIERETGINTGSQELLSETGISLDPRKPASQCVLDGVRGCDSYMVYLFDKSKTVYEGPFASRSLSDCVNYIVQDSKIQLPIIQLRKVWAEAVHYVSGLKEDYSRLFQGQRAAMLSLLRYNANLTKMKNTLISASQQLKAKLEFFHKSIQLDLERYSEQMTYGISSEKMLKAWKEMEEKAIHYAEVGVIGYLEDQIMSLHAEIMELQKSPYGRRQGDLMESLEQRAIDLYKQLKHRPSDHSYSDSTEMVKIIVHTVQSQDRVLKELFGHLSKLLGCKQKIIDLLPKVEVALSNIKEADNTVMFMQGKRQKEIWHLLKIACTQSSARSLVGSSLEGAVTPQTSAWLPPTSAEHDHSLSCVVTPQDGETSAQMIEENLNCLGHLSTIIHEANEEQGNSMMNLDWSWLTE
Conditions: at 0.1 µM.

The target of assay [7] is T2, Inhibitor of nuclear factor kappa-B kinase subunit alpha (Homo sapiens). The conditions noted are these: at 1 µM.
Assay [8] concerns the target T3, Inhibitor of nuclear factor kappa-B kinase subunit beta (Homo sapiens) (UniProt O14920).
T3 sequence (whole entry): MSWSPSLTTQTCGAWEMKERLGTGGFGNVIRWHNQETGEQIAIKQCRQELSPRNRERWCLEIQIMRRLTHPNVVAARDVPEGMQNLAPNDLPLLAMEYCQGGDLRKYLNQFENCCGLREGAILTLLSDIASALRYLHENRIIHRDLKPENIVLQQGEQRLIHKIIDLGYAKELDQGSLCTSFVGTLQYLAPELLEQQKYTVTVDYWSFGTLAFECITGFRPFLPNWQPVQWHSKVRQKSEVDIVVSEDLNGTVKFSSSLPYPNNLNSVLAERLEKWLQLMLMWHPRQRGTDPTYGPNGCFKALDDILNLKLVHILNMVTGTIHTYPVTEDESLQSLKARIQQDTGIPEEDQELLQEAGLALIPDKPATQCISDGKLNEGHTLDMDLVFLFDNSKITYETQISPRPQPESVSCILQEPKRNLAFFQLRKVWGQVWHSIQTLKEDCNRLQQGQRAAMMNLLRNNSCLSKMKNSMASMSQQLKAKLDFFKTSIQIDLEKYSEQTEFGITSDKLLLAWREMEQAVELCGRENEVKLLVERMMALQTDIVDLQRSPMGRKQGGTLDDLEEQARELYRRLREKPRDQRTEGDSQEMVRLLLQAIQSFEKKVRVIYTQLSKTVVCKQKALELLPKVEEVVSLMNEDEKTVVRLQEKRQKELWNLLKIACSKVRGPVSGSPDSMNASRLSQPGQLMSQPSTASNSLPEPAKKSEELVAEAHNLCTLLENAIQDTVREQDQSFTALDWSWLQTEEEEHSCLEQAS
Conditions: at 0.1 µM.

In assay [9] the target is T3, Inhibitor of nuclear factor kappa-B kinase subunit beta (Homo sapiens). The conditions noted are these: at 1 µM.
The target in assay [10] is T4, Inhibitor of nuclear factor kappa-B kinase subunit epsilon (Homo sapiens) (UniProt Q14164).
T4 sequence (whole entry): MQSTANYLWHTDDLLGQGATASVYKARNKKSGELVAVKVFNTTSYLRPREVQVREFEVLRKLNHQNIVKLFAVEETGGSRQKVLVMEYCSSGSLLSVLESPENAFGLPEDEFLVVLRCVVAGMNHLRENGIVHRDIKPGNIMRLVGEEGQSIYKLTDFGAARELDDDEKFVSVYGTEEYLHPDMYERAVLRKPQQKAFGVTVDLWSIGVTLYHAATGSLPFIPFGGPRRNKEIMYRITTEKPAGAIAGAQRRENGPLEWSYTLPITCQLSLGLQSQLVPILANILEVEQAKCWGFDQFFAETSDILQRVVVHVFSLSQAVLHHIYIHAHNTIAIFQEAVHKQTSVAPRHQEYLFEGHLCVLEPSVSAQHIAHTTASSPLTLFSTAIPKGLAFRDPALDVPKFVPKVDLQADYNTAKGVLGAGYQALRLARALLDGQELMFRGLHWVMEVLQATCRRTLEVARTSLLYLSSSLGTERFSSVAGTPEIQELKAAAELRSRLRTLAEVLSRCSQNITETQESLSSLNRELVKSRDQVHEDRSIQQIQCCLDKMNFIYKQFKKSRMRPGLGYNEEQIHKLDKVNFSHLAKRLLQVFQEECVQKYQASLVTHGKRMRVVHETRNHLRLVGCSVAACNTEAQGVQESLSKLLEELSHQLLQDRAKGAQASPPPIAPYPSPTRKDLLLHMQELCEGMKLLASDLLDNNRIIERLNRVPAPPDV
Conditions: at 0.1 µM.

Assay [11] has as its target T4, Inhibitor of nuclear factor kappa-B kinase subunit epsilon (Homo sapiens). The conditions noted are these: at 1 µM.
Assay [12] concerns the target T5, Serine/threonine-protein kinase Nek1 (Homo sapiens) (UniProt Q96PY6).
T5 sequence (whole entry): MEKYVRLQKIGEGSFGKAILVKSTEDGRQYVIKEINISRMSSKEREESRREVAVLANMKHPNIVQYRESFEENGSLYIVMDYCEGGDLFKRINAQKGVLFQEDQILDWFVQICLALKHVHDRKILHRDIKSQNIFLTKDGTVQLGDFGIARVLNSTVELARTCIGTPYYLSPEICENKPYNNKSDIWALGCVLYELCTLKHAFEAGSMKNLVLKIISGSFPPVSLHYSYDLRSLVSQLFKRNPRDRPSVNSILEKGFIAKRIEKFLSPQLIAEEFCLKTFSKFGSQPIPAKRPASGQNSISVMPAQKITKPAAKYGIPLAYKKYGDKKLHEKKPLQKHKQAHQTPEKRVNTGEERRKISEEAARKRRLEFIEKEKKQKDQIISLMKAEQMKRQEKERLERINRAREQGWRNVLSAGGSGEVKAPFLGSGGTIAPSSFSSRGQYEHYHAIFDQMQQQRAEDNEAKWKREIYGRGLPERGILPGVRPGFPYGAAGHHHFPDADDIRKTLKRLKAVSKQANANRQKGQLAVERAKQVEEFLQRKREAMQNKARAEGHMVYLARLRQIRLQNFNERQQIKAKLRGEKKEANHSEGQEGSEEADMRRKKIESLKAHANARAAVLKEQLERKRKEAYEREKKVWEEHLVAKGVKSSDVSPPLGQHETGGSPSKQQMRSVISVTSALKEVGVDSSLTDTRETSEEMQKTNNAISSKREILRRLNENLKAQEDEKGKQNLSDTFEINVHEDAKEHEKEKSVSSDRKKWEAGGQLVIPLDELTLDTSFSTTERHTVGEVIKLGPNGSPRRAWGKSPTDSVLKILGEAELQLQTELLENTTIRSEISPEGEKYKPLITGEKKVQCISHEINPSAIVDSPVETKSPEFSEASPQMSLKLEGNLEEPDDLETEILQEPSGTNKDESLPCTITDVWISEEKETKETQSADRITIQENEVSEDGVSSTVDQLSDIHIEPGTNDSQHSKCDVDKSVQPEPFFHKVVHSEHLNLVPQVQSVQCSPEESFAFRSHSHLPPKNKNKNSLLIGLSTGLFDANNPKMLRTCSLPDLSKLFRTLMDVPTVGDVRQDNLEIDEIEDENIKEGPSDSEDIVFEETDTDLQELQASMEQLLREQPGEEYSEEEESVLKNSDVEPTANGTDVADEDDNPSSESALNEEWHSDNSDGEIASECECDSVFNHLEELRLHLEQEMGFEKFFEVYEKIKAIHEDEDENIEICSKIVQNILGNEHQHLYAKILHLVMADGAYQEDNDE
Conditions: at 0.1 µM.

Assay [13] concerns the target T5, Serine/threonine-protein kinase Nek1 (Homo sapiens). Conditions: at 1 µM.
In assay [14] the target is T6, Serine/threonine-protein kinase Nek2 (Homo sapiens) (UniProt P51955).
T6 sequence (whole entry): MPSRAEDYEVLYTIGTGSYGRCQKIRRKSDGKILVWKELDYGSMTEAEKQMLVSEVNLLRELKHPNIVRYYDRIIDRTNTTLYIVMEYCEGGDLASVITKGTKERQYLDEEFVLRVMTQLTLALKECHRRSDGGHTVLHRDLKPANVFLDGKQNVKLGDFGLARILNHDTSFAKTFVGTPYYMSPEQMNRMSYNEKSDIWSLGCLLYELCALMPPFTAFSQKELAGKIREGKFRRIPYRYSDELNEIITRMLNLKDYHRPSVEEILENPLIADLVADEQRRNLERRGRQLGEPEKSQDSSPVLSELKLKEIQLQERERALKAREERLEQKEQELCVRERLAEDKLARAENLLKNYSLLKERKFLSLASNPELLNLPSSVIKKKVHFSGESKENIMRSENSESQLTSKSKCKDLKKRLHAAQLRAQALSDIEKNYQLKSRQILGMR
The conditions noted are these: at 0.1 µM.

The target of assay [15] is T6, Serine/threonine-protein kinase Nek2 (Homo sapiens). Conditions: at 1 µM.
The target in assay [16] is Serine/threonine-protein kinase Nek6 (Homo sapiens) (UniProt Q9HC98). The conditions noted are these: at 0.1 µM.
For assay [17] the target is unchanged. Conditions: at 1 µM.
For assay [18], the target named is Serine/threonine-protein kinase Nek7 (Homo sapiens) (UniProt Q8TDX7). The conditions noted are these: at 0.1 µM.
For assay [19] the target is unchanged. Conditions: at 1 µM.
Assay [20] has as its target T7, Serine/threonine-protein kinase Nek9 (Homo sapiens) (UniProt Q8TD19).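 Further: reported value is the mean percent inhibition of NEK9.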
T7 sequence (whole entry): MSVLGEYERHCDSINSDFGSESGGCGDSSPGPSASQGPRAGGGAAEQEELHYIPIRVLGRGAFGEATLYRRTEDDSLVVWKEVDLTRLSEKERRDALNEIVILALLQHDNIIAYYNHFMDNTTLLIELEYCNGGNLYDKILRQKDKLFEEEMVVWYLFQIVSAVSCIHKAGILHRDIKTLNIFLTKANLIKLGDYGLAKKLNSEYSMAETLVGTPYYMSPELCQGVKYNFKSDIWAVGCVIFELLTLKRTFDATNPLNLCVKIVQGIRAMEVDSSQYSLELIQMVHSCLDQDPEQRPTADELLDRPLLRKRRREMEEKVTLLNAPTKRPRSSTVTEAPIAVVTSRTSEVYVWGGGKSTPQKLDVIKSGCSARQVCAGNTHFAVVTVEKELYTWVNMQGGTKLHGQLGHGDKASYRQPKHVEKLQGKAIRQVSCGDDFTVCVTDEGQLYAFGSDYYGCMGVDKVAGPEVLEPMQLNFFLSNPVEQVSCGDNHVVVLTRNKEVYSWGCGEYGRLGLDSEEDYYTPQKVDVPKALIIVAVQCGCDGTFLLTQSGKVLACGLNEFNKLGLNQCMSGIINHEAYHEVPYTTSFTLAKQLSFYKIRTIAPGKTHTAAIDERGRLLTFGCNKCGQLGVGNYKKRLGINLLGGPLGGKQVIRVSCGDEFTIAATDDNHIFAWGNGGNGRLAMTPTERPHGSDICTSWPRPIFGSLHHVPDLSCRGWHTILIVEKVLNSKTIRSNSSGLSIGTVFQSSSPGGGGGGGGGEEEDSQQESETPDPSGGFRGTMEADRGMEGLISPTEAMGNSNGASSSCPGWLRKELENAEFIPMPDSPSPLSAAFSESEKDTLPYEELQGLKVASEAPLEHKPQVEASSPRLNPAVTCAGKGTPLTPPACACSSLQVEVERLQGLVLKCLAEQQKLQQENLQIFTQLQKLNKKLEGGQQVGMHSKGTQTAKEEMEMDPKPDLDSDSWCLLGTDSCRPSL
Conditions: at 0.1 µM.

Each structure is given as a SMILES string.

What is called inhibition is the relative decrease from the control value, in per cent.

Chain of Serine/threonine-protein kinase Nek6 (Homo sapiens) (Q9HC98 whole entry): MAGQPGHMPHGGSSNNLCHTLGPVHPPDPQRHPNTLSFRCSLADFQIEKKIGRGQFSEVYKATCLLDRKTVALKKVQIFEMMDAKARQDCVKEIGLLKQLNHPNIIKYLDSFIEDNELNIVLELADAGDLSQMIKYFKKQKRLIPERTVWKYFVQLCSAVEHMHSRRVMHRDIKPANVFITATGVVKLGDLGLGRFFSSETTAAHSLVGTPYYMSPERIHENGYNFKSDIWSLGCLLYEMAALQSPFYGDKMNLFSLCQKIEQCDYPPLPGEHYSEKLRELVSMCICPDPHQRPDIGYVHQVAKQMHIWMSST
Chain of Casein kinase II subunit alpha (Homo sapiens) (P68400 whole entry, looked up): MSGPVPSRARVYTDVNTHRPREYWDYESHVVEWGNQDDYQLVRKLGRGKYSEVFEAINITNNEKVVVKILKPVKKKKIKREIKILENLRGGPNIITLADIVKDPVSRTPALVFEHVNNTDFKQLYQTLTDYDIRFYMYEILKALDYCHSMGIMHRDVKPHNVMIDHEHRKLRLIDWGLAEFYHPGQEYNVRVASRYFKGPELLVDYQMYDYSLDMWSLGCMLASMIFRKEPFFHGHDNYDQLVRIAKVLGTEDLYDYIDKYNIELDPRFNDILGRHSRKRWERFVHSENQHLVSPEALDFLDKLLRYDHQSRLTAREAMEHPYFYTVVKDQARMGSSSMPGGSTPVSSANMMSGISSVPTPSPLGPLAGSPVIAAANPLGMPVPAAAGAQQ
Chain of Serine/threonine-protein kinase Nek7 (Homo sapiens) (Q8TDX7 whole entry, looked up): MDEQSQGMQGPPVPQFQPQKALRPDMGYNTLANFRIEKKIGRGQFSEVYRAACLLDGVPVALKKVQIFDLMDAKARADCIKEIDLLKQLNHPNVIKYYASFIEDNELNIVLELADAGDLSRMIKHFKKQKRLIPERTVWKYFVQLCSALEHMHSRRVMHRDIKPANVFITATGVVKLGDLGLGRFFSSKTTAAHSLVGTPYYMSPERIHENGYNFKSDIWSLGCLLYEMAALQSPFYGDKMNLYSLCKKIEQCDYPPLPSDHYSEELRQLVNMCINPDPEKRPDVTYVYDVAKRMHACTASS
Chain of Sphingosine kinase 1 (Homo sapiens) (Q9NYA1 whole entry): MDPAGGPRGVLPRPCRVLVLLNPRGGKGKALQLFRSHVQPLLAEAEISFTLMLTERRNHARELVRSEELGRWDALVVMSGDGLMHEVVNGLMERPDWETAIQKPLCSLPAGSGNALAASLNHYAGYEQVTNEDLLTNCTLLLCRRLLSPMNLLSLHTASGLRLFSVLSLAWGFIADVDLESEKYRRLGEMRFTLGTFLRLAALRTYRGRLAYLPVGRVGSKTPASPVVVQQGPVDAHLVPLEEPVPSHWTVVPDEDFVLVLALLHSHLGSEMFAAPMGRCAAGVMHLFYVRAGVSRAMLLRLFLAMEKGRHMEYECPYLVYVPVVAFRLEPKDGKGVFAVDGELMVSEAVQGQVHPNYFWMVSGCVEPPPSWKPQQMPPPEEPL

For `CC1=C(C(=O)Nc2cc(Cl)c3[nH]ncc3c2)C(c2ccc(C(F)(F)F)cc2)CC(=O)N1` (stereo not given), the inhibition in assay [1] was -1.96%; in [2], 0.58%; in [3], 0.72%; in assay [4] it was 3.06%; in [5] it was 1.13%; in assay [6], 4.43%. Further, the inhibition in assay [7] was 4.34%; in assay [8], 3.26%; in [9] it was 5.73%; in [10] it was 4.64%; in [11], 5.11%; in assay [12], 2.99%. In addition, the inhibition in assay [13] was 3.61%; in assay [14] it was 4.1%; in [15], 4.83%; in assay [16], 2.7%; in assay [17], 2.6%; in assay [18] it was 4.35%. The inhibition in assay [19] came to 3.32%; in assay [20], 5.83%.

(Values after ChEMBL document CHEMBL1961873, “Compounds: GSK PKIS; Assays: Nanosyn kinase panel” (2012).)
